# Unmarked numbers belong to inactive results. Inconclusive results are not listed. Entries that show only a call come without a potency. Active and inactive are the calls of the source. Unless noted, calls come from the whole dose curve.
# Key:
# [1] = Nuclear factor erythroid 2-related factor 2/antioxidant responsive element (Nrf2/ARE) small molecule agonists: qHTS cell viability counter screen in human keratinocytes (AID 1919968; active = well fitted curve in the direction sought with a large enough effect in the repeat runs; an effect the other way counts as inactive or inconclusive; note: nearly all actives have a fitted effect of over 55% in size)
# Procedure, shortened: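 KeratinoSens cells (HaCaT keratinocytes stably carrying an ARE-luciferase reporter) were seeded at 1,500 cells/well and rested 5 h at 37 C/5% CO2. They were then exposed to compounds in DMSO for 23 h. Viability was read by CellTiter-Fluor fluorescence after 1 h.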
# [2] = Nuclear factor erythroid 2-related factor 2/antioxidant responsive element (Nrf2/ARE) small molecule agonists: luciferase reporter gene qHTS assay in human keratinocytes (AID 1919969); note: nearly all actives have a fitted effect of over 35% in size
# [3] = target: Gonadotropin-releasing hormone receptor (Homo sapiens) (UniProt P30968); experiment: Human gonadotropin-releasing hormone receptor (GnRHR) small molecule agonists, calcium flux assay in GnRHR-HEK293 cells (AID 1920063); note: nearly all actives have a fitted effect of over 35% in size
# Procedure, shortened: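 HEK293 cells stably expressing human GnRHR were plated 18 h at 37 °C, loaded with calcium dye 1 h at 37 °C, then given compound in agonist mode; fluorescence (Ex/Em 480/540) read kinetically for 3 min at 1 s intervals.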
# [4] = p53 small molecule agonists, cell-based qHTS assay with human liver microsomes (AID 1963577)
# Procedure, shortened: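 Cells carrying a p53-responsive bla reporter were rested 5 h (37 C, 5% CO2) before compound transfer. Human liver microsomes plus NADPH, 0.5 mg/mL final apiece, supplied metabolism during the 16 h 37 C exposure.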
# [5] = p53 small molecule agonists, cell-based qHTS assay with rat liver microsomes (AID 1963578)
# Procedure, shortened: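 Fluorescence from a beta-lactamase reporter under a p53 response element was measured after cells had been incubated 16 h at 37 C with test compound and rat liver microsomes plus NADPH (0.5 mg/mL final each).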
# [6] = p53 small molecule agonists, cell-based qHTS assay with human liver microsomes: qHTS cell viability counter screen (AID 1963579); note: nearly all actives have a fitted effect of over 45% in size
# Procedure, shortened: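 Seed p53RE-bla cells at 4,000 per well; incubate 5 h at 37 C; add compound, human liver microsomes and NADPH; incubate 16 h at 37 C; add CellTiter-Glo; after 30 min at room temperature, read luminescence.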
# [7] = p53 small molecule agonists, cell-based qHTS assay with rat liver microsomes: qHTS cell viability counter screen (AID 1963580); note: nearly all actives have a fitted effect of over 45% in size
# Procedure, shortened: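 Intracellular ATP, by CellTiter-Glo luminescence, defines viability. HCT-116 p53RE-bla cells, 4,000 per well, were compound-treated in the presence of rat liver microsomes and NADPH for 16 h at 37 C.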
# [8] = p53 small molecule agonists, cell-based qHTS assay: qHTS cell viability counter screen (AID 1963581); note: nearly all actives have a fitted effect of over 45% in size
# Procedure, shortened: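 p53RE-bla HCT-116 cells were exposed to compounds for 16 h at 37 C; after the beta-lactamase FRET read in the same wells, CellTiter-Glo was added and luminescence (intracellular ATP) read after 30 min at room temperature.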
# [9] = p53 small molecule agonists, cell-based qHTS assay (AID 1963582; active = well fitted activation curve with a large enough effect in the signal ratio in the repeat runs, not every such curve was filed as active; the % refers to the signal ratio)
# Procedure, shortened: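 p53RE-bla beta-lactamase reporter cells rested 5 h at 37 C/5% CO2, then received compounds in DMSO by pin transfer and were incubated 16 h at 37 C. LiveBLAzer B/G FRET substrate was loaded for 2 h at room temperature before fluorescence reading.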
# [10] = target: 5-hydroxytryptamine receptor 2A (Homo sapiens) (UniProt P28223); experiment: 5-hydroxytryptamine receptor 2A (HTR2A) small molecule antagonists, cell-based qHTS assay (AID 1963586); note: nearly all actives have a fitted effect of over 45% in size
# Procedure, shortened: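 Antagonist-mode intracellular calcium assay: DOI (4 nM) added after 5 min compound pre-incubation at room temperature to dye-loaded HTR2A-CHO cells. Fluorescence followed for 3 min, sampled every second.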
# [11] = target: 5-hydroxytryptamine receptor 2A (Homo sapiens) (UniProt P28223); experiment: 5-hydroxytryptamine receptor 2A (HTR2A) small molecule agonists, cell-based qHTS assay (AID 1963587); note: nearly all actives have a fitted effect of over 30% in size
# Procedure, shortened: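 Kinetic calcium-flux fluorescence (2 min, 1 sec intervals) after compound addition in agonist mode. HTR2A-CHO cells were cultured 18 h, then dye-loaded 1 h at 37 C.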
# [12] = target: Muscarinic acetylcholine receptor M1 (Homo sapiens) (UniProt P11229); experiment: Cholinergic receptor muscarinic 1 (CHRM1) small molecule antagonists, cell-based qHTS assay (AID 1963588); note: nearly all actives have a fitted effect of over 40% in size
# Procedure, shortened: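 CHRM1-CHO calcium-flux assay, antagonist mode. Cells were seeded 18 h, dye-loaded 1 h at 37 C and given compound for 5 min at RT, then acetylcholine was added at 50nM. FDSS fluorescence was read 3 min; 15 concentrations, three runs.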
# [13] = target: Muscarinic acetylcholine receptor M1 (Homo sapiens) (UniProt P11229); experiment: Cholinergic receptor muscarinic 1 (CHRM1) small molecule agonists, cell-based qHTS assay (AID 1963589); note: nearly all actives have a fitted effect of over 35% in size
# Procedure, shortened: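 CHO cells stably expressing human CHRM1, seeded 18 h at 37 C/5% CO2, dye-loaded 1 h at 37 C, then given compound in agonist mode; intracellular calcium fluorescence read kinetically at 1 s intervals. Fifteen concentrations, three independent runs.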
# [14] = cAMP Responsive Elements (CRE) small molecule agonists, cell-based qHTS assay (AID 1963590)
# Procedure, shortened: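 CRE-bla HEK 293T cells in DMEM with 10% dialyzed FBS, NEAA, pyruvate and 25 mM HEPES were plated 18 h at 37 C/5% CO2, then exposed to compounds in DMSO for 3 h before LiveBLAzer B/G FRET substrate addition.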
# [15] = cAMP Responsive Elements (CRE) small molecule antagonists, cell-based qHTS assay (AID 1963591; active = well fitted inhibition curve with a large enough effect in the signal ratio in the repeat runs, not every such curve was filed as active; the % refers to the signal ratio)
# Procedure, shortened: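 CRE-bla HEK293T cells were plated 18 h at 37 °C/5% CO2, pinned with compound in DMSO, then stimulated with NKH477 at 0.25 uM final for 3 h. LiveBLAzer B/G FRET substrate was added and plates incubated 2 h at room temperature.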
# [16] = target: Beta-2 adrenergic receptor (Homo sapiens) (UniProt P07550); experiment: Adrenergic beta2 receptor (ADRB2) small molecule antagonists, cell-based qHTS assay (AID 1963592); note: nearly all actives have a fitted effect of over 50% in size; note: potency is the fitted concentration of half-maximal effect
# Procedure, shortened: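 Cells (CHO, stable ADRB2 overexpression) incubated 18-20hr at 37C; compounds added from DMSO; agonist mix (1nM isoproterenol, 100uM IBMX, 25uM Ro-20-1724) added; 0.5hr RT; d2-cAMP and anti-cAMP-cryptate added; 1hr RT; 665/615 nm read.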
# [17] = target: D(2) dopamine receptor (Homo sapiens) (UniProt P14416); experiment: Dopamine D2 receptor (DRD2) small molecule antagonists, cell-based qHTS assay (AID 1963595; active = well fitted inhibition curve with a large enough effect in the signal ratio in the repeat runs, with a control signal flat; the % refers to the signal ratio)
# Procedure, shortened: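 Antagonist mode in DRD2-HEK293 cells: after compound addition with 0.1 mM Ro20-1724, cells received quinpirole (12 nM) and NKH477 (200 nM) for 30 min at room temperature; HTRF cAMP read after 1 h detection.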
# [18] = target: KiSS-1 receptor (Homo sapiens) (UniProt Q969F8); experiment: Human kisspeptin (KISS1R) small molecule agonists, calcium flux assay in KISS1R-HEK293 cells (AID 1920064; active = well fitted curve in the direction sought with a large enough effect in the repeat runs; an effect the other way counts as inactive or inconclusive)
# Procedure, shortened: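 HEK293 cells stably expressing human KISS1R were plated 18 h at 37 °C, loaded with calcium dye for 1 h at 37 °C, then given compound by pin tool. Fluorescence (Ex/Em 480/540) was read kinetically for 3 min.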
# [19] = target: D(2) dopamine receptor (Homo sapiens) (UniProt P14416); experiment: Dopamine D2 receptor (DRD2) small molecule agonists, cell-based qHTS assay (AID 1963594); note: nearly all actives have a fitted effect of over 35% in size
# Procedure, shortened: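 cAMP accumulation in DRD2-HEK293 cells measured by HTRF after 1 h detection; compounds added 10 min before NKH477 (200nM […]) forskolin-analogue stimulation, 30 min at room temperature, with Ro20-1724 present at 0.1 mM final.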
# [20] = target: Beta-2 adrenergic receptor (Homo sapiens) (UniProt P07550); experiment: Adrenergic beta2 receptor (ADRB2) small molecule agonists, cell-based qHTS assay (AID 1963593);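 note: CHO cells stably overexpressing human ADRB2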
# Procedure, shortened: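 CHO cells stably over-expressing ADRB2 were plated overnight at 37C, then dosed with compounds plus a stimulation mix containing 100uM IBMX and 25uM Ro-20-1724 for 0.5hr at room temperature. cAMP was measured by HTRF competition, 1hr.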
# D(2) dopamine receptor (Homo sapiens), sequence (P14416 whole entry, looked up): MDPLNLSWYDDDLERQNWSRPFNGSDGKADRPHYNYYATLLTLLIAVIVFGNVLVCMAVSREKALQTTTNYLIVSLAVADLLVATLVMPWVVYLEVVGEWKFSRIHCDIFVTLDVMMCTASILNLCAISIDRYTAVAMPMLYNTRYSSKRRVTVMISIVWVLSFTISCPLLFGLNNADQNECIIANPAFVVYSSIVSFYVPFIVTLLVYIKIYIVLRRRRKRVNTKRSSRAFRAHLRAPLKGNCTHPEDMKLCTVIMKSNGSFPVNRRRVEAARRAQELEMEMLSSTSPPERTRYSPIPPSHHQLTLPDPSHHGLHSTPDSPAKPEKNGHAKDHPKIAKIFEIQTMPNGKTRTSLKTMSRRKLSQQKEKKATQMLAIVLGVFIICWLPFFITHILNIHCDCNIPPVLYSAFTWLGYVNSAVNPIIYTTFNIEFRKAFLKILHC
# 5-hydroxytryptamine receptor 2A (Homo sapiens), sequence (P28223 whole entry, looked up): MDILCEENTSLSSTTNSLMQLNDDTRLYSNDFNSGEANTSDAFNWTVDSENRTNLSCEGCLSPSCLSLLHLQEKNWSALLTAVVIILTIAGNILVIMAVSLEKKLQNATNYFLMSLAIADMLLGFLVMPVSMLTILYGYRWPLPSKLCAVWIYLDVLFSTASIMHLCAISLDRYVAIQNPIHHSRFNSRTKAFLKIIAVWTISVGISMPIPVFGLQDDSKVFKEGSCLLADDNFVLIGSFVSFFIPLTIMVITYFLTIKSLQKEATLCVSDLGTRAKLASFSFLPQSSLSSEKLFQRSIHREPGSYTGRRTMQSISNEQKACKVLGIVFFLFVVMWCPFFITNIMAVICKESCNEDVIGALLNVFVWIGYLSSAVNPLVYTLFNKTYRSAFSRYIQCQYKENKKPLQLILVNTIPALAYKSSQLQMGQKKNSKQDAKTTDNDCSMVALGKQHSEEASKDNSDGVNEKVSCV
# KiSS-1 receptor (Homo sapiens), sequence (Q969F8 whole entry, looked up): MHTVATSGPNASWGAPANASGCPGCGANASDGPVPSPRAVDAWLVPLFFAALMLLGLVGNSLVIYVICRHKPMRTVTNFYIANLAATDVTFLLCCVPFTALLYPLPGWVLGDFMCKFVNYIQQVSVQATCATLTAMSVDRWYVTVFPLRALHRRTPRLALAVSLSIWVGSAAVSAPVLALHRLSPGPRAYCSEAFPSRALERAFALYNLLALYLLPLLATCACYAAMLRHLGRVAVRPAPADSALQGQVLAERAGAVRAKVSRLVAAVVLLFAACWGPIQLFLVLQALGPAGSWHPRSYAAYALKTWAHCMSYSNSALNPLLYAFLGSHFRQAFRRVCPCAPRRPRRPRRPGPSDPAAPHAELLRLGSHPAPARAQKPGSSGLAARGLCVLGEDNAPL
# Muscarinic acetylcholine receptor M1 (Homo sapiens), sequence (P11229 whole entry, looked up): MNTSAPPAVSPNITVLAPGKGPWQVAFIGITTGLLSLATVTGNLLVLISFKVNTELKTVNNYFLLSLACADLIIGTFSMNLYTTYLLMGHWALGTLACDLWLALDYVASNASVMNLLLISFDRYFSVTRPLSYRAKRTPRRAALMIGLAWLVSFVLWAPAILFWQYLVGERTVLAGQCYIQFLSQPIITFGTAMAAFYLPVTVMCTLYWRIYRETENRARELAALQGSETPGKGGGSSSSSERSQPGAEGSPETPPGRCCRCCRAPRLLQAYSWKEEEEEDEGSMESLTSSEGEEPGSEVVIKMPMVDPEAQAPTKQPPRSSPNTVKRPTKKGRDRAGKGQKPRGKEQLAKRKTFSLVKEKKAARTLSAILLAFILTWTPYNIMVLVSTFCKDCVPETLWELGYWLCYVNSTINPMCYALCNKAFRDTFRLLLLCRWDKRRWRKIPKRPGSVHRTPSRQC
# Gonadotropin-releasing hormone receptor (Homo sapiens), sequence (P30968 whole entry, looked up): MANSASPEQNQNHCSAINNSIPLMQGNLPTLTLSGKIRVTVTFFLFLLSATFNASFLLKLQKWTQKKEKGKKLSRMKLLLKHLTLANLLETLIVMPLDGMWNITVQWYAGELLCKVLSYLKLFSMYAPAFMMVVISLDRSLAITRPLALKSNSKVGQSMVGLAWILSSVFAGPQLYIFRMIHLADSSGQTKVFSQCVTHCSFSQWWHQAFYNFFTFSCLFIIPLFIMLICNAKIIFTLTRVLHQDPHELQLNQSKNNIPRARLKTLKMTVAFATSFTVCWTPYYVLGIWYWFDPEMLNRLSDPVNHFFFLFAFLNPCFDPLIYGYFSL
# Beta-2 adrenergic receptor (Homo sapiens), sequence (P07550 whole entry, looked up): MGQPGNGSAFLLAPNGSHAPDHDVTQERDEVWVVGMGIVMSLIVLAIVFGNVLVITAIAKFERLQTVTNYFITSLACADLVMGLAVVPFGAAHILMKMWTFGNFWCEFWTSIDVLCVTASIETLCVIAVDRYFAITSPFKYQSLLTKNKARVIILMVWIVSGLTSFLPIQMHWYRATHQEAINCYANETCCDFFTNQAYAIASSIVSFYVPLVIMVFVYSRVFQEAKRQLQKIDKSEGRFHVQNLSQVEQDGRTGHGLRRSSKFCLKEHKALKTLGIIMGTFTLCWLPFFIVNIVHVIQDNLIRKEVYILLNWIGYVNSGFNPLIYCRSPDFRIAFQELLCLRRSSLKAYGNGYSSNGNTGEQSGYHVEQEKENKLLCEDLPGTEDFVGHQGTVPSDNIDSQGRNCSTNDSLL
SMILES,Potency [1],Potency [2],Potency [3],Potency [4],Potency [5],Potency [6],Potency [7],Potency [8],Potency [9],Potency [10],Potency [11],Potency [12],Potency [13],Potency [14],Potency [15],Potency [16],Potency [17],outcome [18],Potency [19],Potency [20]
CCCCOCCOC(=O)c1cccnc1,inactive,inactive,inactive,inactive,inactive,inactive,inactive,inactive,inactive,inactive,inactive,inactive,inactive,inactive,inactive,inactive,inactive,–,–,–
COc1cc2c(cc1OC)C(=O)C(CC1CCN(Cc3ccccc3)CC1)C2 (centres undefined),inactive,inactive,inactive,inactive,–,inactive,inactive,inactive,inactive,–,inactive,inactive,inactive,inactive,–,18.8 µM (active),–,inactive,inactive,–
Nc1ccc(Cl)cc1[N+](=O)[O-],inactive,inactive,inactive,inactive,–,–,inactive,inactive,inactive,inactive,inactive,inactive,inactive,inactive,inactive,inactive,inactive,inactive,–,–
CC1=CC(=O)CC(C)(C)C1=O,inactive,inactive,inactive,inactive,–,inactive,inactive,inactive,inactive,–,–,–,inactive,inactive,inactive,inactive,inactive,inactive,inactive,–
CCCCCCOC(=O)C(C)C,inactive,inactive,inactive,inactive,inactive,inactive,inactive,inactive,inactive,inactive,inactive,inactive,inactive,inactive,–,inactive,inactive,–,inactive,inactive
O=C(O)c1ccccc1C(=O)Nc1ccc(S(=O)(=O)Nc2nccs2)cc1,inactive,inactive,inactive,inactive,inactive,inactive,inactive,inactive,inactive,inactive,inactive,–,inactive,inactive,inactive,inactive,inactive,–,inactive,inactive
Cc1nc(C)nc(N2C[C@@H](C)N(c3ccnc([C@@H](C)O)n3)[C@@H](C)C2)n1,inactive,inactive,inactive,inactive,inactive,inactive,inactive,inactive,inactive,inactive,inactive,–,inactive,–,–,inactive,inactive,–,inactive,–

# — PubChem BioAssay (Tox21)
